In PubChem BioAssay:
Values without a mark were called inactive. Active and inactive are the calls of the source. Rule as the data show it, unless noted: active = inhibition above about 36%; inactive = the rest.

Experiments:
[1] = target: Nuclear receptor coactivator 3 (Homo sapiens) (UniProt Q9Y6Q9); experiment: NCOA3 GAL4-fusion reporter inhibition – cell-based, luminescence, quadruplicate, confirmation (AID 588792;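 active = mean inhibition over 43.08%, the solvent-only control mean plus 3 SD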;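 also: 0% = DMSO treated cells and 100% = gossypol at 36 µM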); conditions: HEK293 GAL4-SRC3 luciferase reporter, at 3.6 µM, hits give high values
Chain of Nuclear receptor coactivator 3 (Homo sapiens) (Q9Y6Q9 whole entry, looked up, the tested form may be a part): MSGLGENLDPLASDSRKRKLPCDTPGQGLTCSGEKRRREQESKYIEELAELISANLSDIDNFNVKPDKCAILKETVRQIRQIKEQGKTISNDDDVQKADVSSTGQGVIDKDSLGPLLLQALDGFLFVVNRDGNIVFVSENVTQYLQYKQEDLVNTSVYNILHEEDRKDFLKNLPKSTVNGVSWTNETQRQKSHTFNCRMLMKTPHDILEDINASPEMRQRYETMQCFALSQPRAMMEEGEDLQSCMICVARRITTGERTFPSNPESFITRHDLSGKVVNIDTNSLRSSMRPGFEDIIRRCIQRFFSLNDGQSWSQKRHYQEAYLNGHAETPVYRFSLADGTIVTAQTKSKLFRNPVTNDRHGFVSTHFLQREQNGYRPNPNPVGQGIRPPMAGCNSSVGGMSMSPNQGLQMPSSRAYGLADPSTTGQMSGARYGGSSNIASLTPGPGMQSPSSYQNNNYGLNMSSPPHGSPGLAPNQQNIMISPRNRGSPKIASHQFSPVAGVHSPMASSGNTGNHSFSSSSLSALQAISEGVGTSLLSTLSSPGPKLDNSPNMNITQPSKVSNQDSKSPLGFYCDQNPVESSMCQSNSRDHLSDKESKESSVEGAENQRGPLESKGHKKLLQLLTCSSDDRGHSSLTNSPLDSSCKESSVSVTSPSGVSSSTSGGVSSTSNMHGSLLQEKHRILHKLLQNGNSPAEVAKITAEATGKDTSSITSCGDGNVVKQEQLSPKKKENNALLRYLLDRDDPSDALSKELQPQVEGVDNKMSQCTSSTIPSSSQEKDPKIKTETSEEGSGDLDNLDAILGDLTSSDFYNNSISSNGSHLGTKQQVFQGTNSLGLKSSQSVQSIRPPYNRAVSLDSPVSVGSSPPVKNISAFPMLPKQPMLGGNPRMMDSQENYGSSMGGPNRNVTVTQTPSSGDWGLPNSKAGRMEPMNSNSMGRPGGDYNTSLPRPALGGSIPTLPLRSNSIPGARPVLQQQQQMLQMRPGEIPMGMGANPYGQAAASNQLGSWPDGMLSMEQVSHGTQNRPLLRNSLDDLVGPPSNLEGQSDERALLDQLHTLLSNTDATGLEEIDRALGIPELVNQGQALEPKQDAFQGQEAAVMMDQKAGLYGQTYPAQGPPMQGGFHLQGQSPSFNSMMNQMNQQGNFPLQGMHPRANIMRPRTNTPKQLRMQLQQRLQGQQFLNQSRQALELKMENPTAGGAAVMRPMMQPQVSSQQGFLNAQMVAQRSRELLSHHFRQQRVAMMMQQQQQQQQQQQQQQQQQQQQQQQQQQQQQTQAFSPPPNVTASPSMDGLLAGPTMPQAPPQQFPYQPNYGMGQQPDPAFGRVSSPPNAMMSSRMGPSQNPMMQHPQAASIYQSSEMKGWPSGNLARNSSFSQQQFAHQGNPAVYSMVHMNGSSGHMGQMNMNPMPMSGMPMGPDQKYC

[2] = test system: transactivating tegument protein VP16 (Human herpesvirus 1), Gal4-VP16 luciferase reporter; experiment: repression of VP16-driven luciferase reporter – cell-based, luminescence, high throughput, counter-screen for SRC3 inhibitor project (AID 588794; in the data active = inhibition above about 30%); conditions: mammalian cells, at 3.6 µM, hits give high values
[3] = target: Nuclear receptor coactivator 1 (Homo sapiens) (UniProt Q15788); experiment: NCOA1 GAL4-fusion reporter inhibition – cell-based, luminescence, quadruplicate, confirmation (AID 588820;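 active = mean inhibition above 46.68%, the untreated control wells mean plus 3 SD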;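 also: 0% = DMSO wells and 100% = gossypol 36 µM treated wells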); conditions: HEK293 GAL4-SRC1 luciferase reporter, at 3.6 µM, hits give high values
Chain of Nuclear receptor coactivator 1 (Homo sapiens) (Q15788 whole entry, looked up, the tested form may be a part): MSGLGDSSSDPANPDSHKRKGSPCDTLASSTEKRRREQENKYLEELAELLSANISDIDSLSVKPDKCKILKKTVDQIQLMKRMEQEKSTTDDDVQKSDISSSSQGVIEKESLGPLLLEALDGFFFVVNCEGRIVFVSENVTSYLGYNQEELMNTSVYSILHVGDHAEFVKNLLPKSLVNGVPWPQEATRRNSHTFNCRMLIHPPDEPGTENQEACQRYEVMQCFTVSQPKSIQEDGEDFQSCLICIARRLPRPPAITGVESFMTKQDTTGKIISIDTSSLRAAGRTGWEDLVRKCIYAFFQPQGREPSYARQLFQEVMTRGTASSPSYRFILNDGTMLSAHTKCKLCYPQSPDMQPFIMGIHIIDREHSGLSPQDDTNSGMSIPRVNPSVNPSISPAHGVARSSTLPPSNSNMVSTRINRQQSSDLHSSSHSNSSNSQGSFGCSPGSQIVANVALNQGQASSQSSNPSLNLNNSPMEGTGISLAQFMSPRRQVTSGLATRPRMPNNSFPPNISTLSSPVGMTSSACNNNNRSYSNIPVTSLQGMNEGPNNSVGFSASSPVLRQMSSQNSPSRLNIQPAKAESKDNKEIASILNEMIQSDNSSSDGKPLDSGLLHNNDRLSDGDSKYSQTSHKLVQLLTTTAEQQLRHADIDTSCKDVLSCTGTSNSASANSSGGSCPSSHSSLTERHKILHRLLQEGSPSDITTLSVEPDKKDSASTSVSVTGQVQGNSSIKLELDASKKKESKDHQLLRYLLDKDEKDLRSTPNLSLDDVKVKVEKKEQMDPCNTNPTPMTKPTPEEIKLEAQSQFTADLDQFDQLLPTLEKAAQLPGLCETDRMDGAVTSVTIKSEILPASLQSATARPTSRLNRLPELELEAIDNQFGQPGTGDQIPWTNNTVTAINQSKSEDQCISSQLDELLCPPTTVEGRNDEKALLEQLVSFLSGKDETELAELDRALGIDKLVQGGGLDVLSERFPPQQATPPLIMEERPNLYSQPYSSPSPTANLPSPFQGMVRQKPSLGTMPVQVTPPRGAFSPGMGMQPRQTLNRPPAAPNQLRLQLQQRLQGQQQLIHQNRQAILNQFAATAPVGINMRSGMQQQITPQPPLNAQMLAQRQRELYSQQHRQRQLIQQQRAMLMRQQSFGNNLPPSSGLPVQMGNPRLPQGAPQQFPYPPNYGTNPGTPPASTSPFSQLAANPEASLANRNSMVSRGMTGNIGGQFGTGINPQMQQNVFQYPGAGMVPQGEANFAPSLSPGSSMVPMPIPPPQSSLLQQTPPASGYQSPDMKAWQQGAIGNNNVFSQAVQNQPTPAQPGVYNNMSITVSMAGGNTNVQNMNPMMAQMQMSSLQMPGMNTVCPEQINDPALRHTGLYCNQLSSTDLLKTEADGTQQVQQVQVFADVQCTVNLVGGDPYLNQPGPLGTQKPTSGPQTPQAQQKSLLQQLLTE

[4] = repression of VP16-driven luciferase reporter – cell-based, luminescence, high throughput, counter-screen for SRC1 inhibitor project (AID 588824; in the data active = inhibition above about 25%); conditions: cell-based VP16 transactivation luciferase luminescence; at 3.6 µM; hits give high values
[5] = StAR promoter reporter inhibitors, counter-screen for LRH-1 inverse agonist project, cell-based, luminescence, high throughput (AID 651611; in the data active = inhibition above about 28%); conditions: StAR promoter luciferase reporter counterscreen, at 3.6 µM, hits give high values
[6] = target: Nuclear receptor subfamily 5 group A member 2 (Homo sapiens) (UniProt O00482); experiment: NR5A2 activity suppression in reporter cells – cell-based, luminescence, confirmation (AID 651613; in the data active = inhibition above about 42%;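 also: HEK293T cells co-transfected with LRH-1 and StAR promoter luciferase reporter; 0% = vehicle wells and 100% = parental cells lacking receptor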); conditions: cell-based LRH-1 luciferase reporter, inverse agonism; at 3.6 µM; hits give high values
Chain of Nuclear receptor subfamily 5 group A member 2 (Homo sapiens) (O00482 whole entry, looked up): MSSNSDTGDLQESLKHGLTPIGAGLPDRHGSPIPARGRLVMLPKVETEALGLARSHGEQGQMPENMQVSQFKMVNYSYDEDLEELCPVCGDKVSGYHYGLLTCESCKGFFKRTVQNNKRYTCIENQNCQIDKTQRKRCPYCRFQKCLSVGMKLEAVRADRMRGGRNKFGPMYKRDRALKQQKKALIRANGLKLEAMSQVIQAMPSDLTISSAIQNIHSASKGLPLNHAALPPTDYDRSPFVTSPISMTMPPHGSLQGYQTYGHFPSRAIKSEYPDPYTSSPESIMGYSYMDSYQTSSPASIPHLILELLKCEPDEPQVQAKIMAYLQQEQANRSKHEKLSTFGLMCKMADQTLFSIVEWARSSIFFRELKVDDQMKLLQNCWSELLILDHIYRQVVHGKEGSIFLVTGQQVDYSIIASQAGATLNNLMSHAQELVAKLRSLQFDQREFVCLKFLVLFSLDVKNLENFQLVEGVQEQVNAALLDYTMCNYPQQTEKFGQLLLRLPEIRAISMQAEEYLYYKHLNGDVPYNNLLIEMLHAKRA

[7] = target: Steroidogenic factor 1 (Homo sapiens) (UniProt Q13285); experiment: inverse agonism at SF1 nuclear receptor – cell-based, luminescence, high throughput, counter-screen for LRH-1 inverse agonist project (AID 651614; in the data active = inhibition above about 44%;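 also: cells cotransfected with StAR promoter reporter and SF1 expression vector; 0% = vehicle on cells with receptor and 100% = vehicle on cells lacking receptor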); conditions: cell-based SF1 luciferase reporter, at 3.6 µM, hits give high values
Chain of Steroidogenic factor 1 (Homo sapiens) (Q13285 whole entry, looked up, the tested form may be a part): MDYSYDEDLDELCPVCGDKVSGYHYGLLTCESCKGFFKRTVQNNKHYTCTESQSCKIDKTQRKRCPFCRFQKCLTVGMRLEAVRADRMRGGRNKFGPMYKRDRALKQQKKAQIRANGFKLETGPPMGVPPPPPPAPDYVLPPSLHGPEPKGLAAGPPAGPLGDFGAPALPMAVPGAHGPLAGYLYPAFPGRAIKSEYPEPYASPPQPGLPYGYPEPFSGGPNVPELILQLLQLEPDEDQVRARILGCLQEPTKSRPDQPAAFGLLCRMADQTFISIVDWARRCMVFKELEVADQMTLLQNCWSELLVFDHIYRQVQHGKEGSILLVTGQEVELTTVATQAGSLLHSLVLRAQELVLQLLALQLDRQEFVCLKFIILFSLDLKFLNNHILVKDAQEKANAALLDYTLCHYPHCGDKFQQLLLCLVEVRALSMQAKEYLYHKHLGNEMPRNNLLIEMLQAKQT

[8] = compounds suppressing VP16-driven luciferase signal – cell-based, luminescence, high throughput, counter-screen for LRH-1 inverse agonist project (AID 651615; in the data active = inhibition above about 33%); conditions: Gal4-VP16 luciferase reporter cells, at 3.6 µM, hits give high values
[9] = test system: transactivating tegument protein VP16 (Human herpesvirus 1); experiment: compounds suppressing VP16-driven luciferase signal – cell-based, luminescence, single concentration, counter-screen for SRC2 inhibitor project (AID 652007); conditions: cell-based VP16 transactivation luciferase reporter, at 8.9 µM, hits give high values
[10] = target: Nuclear receptor coactivator 2 (Homo sapiens) (UniProt Q15596); experiment: inhibition of GAL4-SRC2 driven luciferase expression – cell-based, luminescence, HEK293, triplicate, confirmation (AID 652008;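 active = mean inhibition above 46.5%, the solvent-only control mean plus 3 SD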;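 also: 0% = DMSO-treated cells and 100% = Gossypol at 36 µM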); conditions: HEK293 GAL4-SRC2 luciferase reporter, at 8.9 µM, hits give high values

## O=C(Nc1nc2ccccc2[nH]1)c1ccccc1F
[1]
  inhibition: 27.6%
[2]
  inhibition: 19.6%
[3]
  inhibition: -26.7%
[4]
  inhibition: 11.2%
[5]
  inhibition: -0.87%
[6]
  inhibition: -32.3%
[7]
  inhibition: 13.5%
[8]
  inhibition: -10.4%
[9]
  inhibition: 43.9% (active)
[10]
  inhibition: 67.2% (active)

## CC(C)c1ccc(-n2c(-c3ccccc3)c[n+]3c2CCc2ccccc2-3)cc1
[1]
  inhibition: 72.4% (active)
[2]
  inhibition: 84% (active)
[3]
  inhibition: 63.6% (active)
[4]
  inhibition: 84.4% (active)
[5]
  inhibition: 76.3% (active)
[6]
  inhibition: 108% (active)
[7]
  inhibition: 91.6% (active)
[8]
  inhibition: 90.1% (active)
[9]
  inhibition: 60.1% (active)
[10]
  inhibition: 71.4% (active)

## O=C(O)c1ccc(N/N=C/c2ccc3nccnc3c2)cc1
[1]
  inhibition: 17.8%
[2]
  inhibition: 10.9%
[3]
  inhibition: -44.9%
[4]
  inhibition: 10.3%
[5]
  inhibition: 48.4% (active)
[6]
  inhibition: 21.4%
[7]
  inhibition: 61% (active)
[8]
  inhibition: 14.8%
[9]
  inhibition: 42.2% (active)
[10]
  inhibition: 75.5% (active)

## Cc1cc(C(=O)COC(=O)c2ccccc2O)c(C)n1CC1CCCO1 (stereo not given)
[1]
  inhibition: 88.8% (active)
[2]
  inhibition: 85.1% (active)
[3]
  inhibition: 81.2% (active)
[4]
  inhibition: 76.8% (active)
[5]
  inhibition: 73.5% (active)
[6]
  inhibition: 64.9% (active)
[7]
  inhibition: 76.7% (active)
[8]
  inhibition: 75.2% (active)
[9]
  inhibition: 86.7% (active)
[10]
  inhibition: 96.3% (active)
